# Data from PubChem BioAssay (NCATS).
# Inconclusive results are not listed. Where a call stands in place of a potency, no number is given. Calls of active or inactive are those of the source. Unless noted, calls follow the shape of the dose curve; as a rule, active = well fitted curve in the direction sought with a large enough effect; inconclusive = small, poorly fitted or top-dose-only effect, or another doubt; inactive = no such curve, though single readings can be large; an effect the other way counts as inactive or inconclusive.
# Columns and labels:
# [1] = biological target: 3',5'-cyclic-AMP phosphodiesterase 4B (Homo sapiens) (UniProt Q07343); experiment: qHTS Assay for Inhibitors of PDE-IV (AID 607; active = well fitted activation curve with a large enough effect in the main read-out, with a control signal flat, not every such curve was filed as active); settings: HEK293 ACTOne CNG channel cells, membrane potential fluorescence; series mostly up to 22.9 µM
# Chain of 3',5'-cyclic-AMP phosphodiesterase 4B (Homo sapiens) (Q07343 whole entry, looked up): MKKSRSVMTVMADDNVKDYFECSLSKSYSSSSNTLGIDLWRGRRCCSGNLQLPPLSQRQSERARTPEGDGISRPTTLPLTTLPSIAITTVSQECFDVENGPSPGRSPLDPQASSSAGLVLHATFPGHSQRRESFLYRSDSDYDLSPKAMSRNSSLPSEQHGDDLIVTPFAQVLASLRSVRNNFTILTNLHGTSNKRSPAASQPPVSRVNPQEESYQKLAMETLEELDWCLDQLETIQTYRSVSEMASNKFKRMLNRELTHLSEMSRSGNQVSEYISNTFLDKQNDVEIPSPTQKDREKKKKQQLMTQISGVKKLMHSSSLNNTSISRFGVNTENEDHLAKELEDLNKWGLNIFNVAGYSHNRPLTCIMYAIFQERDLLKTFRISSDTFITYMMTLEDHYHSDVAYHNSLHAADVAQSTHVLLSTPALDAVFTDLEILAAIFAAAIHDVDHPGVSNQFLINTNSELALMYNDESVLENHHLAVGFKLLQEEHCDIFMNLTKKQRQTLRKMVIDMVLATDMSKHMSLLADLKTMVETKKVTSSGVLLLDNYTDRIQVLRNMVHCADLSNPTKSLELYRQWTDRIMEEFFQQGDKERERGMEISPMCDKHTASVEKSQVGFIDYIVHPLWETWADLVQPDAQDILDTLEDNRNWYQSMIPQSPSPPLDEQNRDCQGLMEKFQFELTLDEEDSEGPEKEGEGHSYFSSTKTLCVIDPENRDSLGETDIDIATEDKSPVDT
# How it was run: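 Cell-based read-out of cAMP via a modified cyclic nucleotide-gated channel and membrane potential dye (535/590 nm) in HEK293 cells expressing PDE4 endogenously. Compounds tested up to 22.9 uM final; 100 uM RO 20-1724 reference.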
# [2] = biological target: Cytochrome P450 2D6 (Homo sapiens) (UniProt P10635); experiment: qHTS Assay for Inhibitors and Substrates of Cytochrome P450 2D6 (AID 891); settings: recombinant CYP2D6, luciferin-ME EGE luminescence; series mostly up to 57.1 µM; also: potency is read from the fitted curve at half-maximal effect; nearly all actives have a fitted effect of over 60% in size
# Chain of Cytochrome P450 2D6 (Homo sapiens) (P10635 whole entry, looked up): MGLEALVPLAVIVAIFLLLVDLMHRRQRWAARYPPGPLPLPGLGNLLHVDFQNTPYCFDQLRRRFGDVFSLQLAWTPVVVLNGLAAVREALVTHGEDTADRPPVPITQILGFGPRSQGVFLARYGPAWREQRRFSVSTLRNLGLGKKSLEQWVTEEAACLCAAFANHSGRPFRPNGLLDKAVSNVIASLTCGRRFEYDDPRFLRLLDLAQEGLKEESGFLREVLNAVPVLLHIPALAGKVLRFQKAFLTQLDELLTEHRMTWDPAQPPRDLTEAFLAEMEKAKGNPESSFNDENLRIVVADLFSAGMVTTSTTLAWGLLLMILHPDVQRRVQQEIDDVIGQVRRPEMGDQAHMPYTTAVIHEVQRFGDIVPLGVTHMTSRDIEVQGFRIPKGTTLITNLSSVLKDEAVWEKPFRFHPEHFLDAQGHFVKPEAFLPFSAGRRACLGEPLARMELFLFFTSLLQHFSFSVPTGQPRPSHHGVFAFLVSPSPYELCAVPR
# How it was run: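 Human CYP2D6 (5 nM) with 30 uM Luciferin-ME EGE (at Km) in 100 mM KPO4, compound preincubated 10 min, then NADPH regeneration system for 60 min at room temperature. Luciferin read by luminescence; normalized to 1.43 uM quinidine.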
# [3] = Cellular Toxicity (caspase-3) Jurkat (AID 655); settings: Jurkat caspase-3 activation, luminescence; series mostly up to 92.2 µM;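 also: cells exposed to compound for 16 h at 37 °C before reading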
# How it was run: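 Caspase 3/7 activation is scored as increased luminescence in Jurkat cells cultured with compound for 16 hours in complete medium. AC50 values come from Hill fits of qHTS concentration-response data normalized to DMSO and 100 uM tamoxifen controls.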
# [4] = Cellular Toxicity (caspase-3) SHSY5Y (AID 657); settings: SH-SY5Y caspase-3 activation; series mostly up to 91.7 µM
# How it was run: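 Cells plated and incubated 5 h at 37 °C, dosed over a concentration range, incubated 16 h, then given Caspase-Glo 3/7 reagent for 1 h at room temperature before luminescence reading. Staurosporine (10 uM) defined full stimulation.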
# [5] = Cellular Toxicity (caspase-3) BJ (AID 658); settings: BJ fibroblasts, luminescence, normalized: DMSO 0%, staurosporine 100%; series mostly up to 91.7 µM
# How it was run: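 Readout: Caspase-Glo 3/7 luminescence increase in BJ cells after 16 hr treatment at 37 °C. Staurosporine and tamoxifen served as positive controls; AC50 values came from Hill modelling of data normalized to DMSO and 10 uM staurosporine.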
# [6] = Cellular Toxicity (caspase-3) MRC-5 (AID 659); settings: MRC-5 cells, luminescence; Potency: caspase-3 activation; series mostly up to 91.7 µM
# How it was run: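 Concentration-dependent caspase 3/7 activation is measured in human normal lung fibroblasts (MRC-5) following 16-hour treatment. AC50 values come from standard Hill-equation modeling of luminescence normalized to DMSO and 10 uM staurosporine.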
# [7] = Cellular Toxicity (caspase-3) Mesangial (AID 660); settings: mesangial cells, normalized: DMSO 0%, 100 µM tamoxifen 100%; series mostly up to 91.7 µM;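 also: combined caspase 3 and 7 activity read by Caspase-Glo luminescence; cells exposed to compound for 16 h before the caspase read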
# How it was run: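 Concentration-response qHTS: compound-induced rise in caspase 3/7 luminescence in human mesangial cells after 16 h, normalized to DMSO and 100 uM tamoxifen controls.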
# [8] = Cellular Toxicity (caspase-3) SK-N-SH (AID 661); settings: SK-N-SH caspase-3 activation, qHTS; series mostly up to 91.7 µM
# How it was run: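 Caspase 3/7 activation is measured as a luminescence increase from aminoluciferin released by substrate cleavage in SK-N-SH cells after 16 hr compound treatment; values are AC50 from concentration-response curves.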
# [9] = Cellular Toxicity (caspase-3) H-4-II-E (AID 663); settings: H-4-II-E rat hepatoma; Potency: caspase-3 activation; series mostly up to 92.2 µM;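 also: cells exposed to compound for 16 hr before readout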
# How it was run: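 Apoptosis induction is scored as increased luminescence from caspase 3/7 substrate cleavage in rat hepatoma H-4-II-E cells exposed to compound for 16 hr. Activity is scaled between DMSO and 100 uM tamoxifen.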
# [10] = Cellular Toxicity (caspase-3) Hek293 (AID 664); settings: HEK293 caspase-3 activation, DMSO = 0%, 100 µM tamoxifen = 100%; series mostly up to 92.2 µM;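 also: cells exposed to compound for 16 h at 37 °C before readout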
# How it was run: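 Activation of caspase-3/7 is measured as increased luminescence from cleaved peptide-aminoluciferin substrate in HEK293 cells treated 16 hours at 37 °C. AC50 values come from Hill-equation fits of concentration-response data.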
# [11] = Cellular Toxicity (caspase-3) N2a (AID 665); settings: N2a cells, luminescence; Potency: caspase-3 activation; series mostly up to 92.2 µM;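 also: compound exposure lasted 16 h at 37 °C before readout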
# How it was run: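 Plated mouse neuroblastoma N2a cells received titrated compounds for 16 h in complete medium. Caspase activity was then detected with a peptide-aminoluciferin luminescent reagent.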
# [12] = Cellular Toxicity (caspase-3) NIH 3T3 (AID 666); settings: NIH 3T3 caspase-3 activation, apoptosis/toxicity; series mostly up to 92.2 µM;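 also: caspase signal read after 16 h compound exposure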
# How it was run: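 Concentration-response qHTS in NIH 3T3 mouse fibroblasts scores caspase-3/7 activation as rising luminescence after 16 hr compound exposure. Signals are scaled between DMSO-only and 100 uM tamoxifen.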
# [13] = Cellular Toxicity (caspase-3) Renal Proximal Tubule (AID 667); settings: renal proximal tubule cells, primary cells freshly taken from rat, solvent-only wells 0%, staurosporine 100%; series mostly up to 91.7 µM;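 also: cells exposed to compound for 16 hours at 37 °C before detection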
# How it was run: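 In qHTS format, rat primary proximal tubule cells seeded at 1000 per well are exposed to compounds for 16 hours at 37 °C. An increase in Caspase-Glo 3/7 luminescence indicates caspase activation.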
# [14] = biological target: Guanine nucleotide-binding protein G(i) subunit alpha-1 (Homo sapiens) (UniProt P63096); experiment: qHTS Assay for Inhibitors of RGS12 GoLoco Motif Activity (Green Fluorophore) (AID 879); settings: Galphai1/FITC-RGS12 GoLoco peptide, fluorescence polarization; series mostly up to 57.1 µM;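 also: negative values mean loss of peptide binding seen as reduced polarization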
# Chain of Guanine nucleotide-binding protein G(i) subunit alpha-1 (Homo sapiens) (P63096 whole entry, looked up): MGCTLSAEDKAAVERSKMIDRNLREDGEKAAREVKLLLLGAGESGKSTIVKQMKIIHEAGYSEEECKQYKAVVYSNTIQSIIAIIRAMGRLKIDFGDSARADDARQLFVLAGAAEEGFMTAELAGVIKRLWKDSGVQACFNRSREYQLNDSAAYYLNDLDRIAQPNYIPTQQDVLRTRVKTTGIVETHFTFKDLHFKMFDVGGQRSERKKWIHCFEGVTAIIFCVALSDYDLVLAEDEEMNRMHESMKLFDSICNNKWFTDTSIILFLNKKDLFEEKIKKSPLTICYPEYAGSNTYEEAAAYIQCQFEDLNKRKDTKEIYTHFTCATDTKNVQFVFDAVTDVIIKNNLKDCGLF
# How it was run: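 Fluorescence polarization assay: 50 nM Gαi1 with 10 nM FITC-labeled RGS12 GoLoco peptide in 10 mM Tris pH 7.5, 150 mM NaCl, 0.1 mM GDP, 0.05% NP40, 10 min at room temperature with compound.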
# [15] = biological target: Cytochrome P450 3A4 (Homo sapiens) (UniProt P08684); experiment: qHTS Assay for Inhibitors and Substrates of Cytochrome P450 3A4 (AID 884); settings: recombinant CYP3A4, Luciferin-PPXE luminescence; series mostly up to 57.1 µM; also: nearly all actives have a fitted effect of over 50% in size
# Chain of Cytochrome P450 3A4 (Homo sapiens) (P08684 whole entry, looked up): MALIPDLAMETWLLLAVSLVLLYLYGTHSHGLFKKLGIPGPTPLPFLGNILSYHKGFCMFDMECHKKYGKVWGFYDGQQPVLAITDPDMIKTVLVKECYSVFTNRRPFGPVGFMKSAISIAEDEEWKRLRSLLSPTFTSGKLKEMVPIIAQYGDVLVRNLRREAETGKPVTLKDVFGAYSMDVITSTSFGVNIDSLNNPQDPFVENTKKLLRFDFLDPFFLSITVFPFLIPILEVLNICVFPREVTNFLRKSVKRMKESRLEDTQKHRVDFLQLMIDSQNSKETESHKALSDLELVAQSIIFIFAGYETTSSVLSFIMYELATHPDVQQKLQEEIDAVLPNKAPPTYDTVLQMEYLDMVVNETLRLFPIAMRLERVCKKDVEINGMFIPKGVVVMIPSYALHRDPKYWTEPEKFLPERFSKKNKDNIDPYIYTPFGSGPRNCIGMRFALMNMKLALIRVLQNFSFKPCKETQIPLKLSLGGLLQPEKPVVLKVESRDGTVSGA
# How it was run: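 20 nM human CYP3A4 with 25 uM Luciferin-PPXE (at KM) in 200 mM KPO4, preincubated 10 min with compound; NADPH regeneration started a 60 min RT reaction. Luciferin detected by luminescence, normalized to 57 uM ketoconazole as full inhibition.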
# [16] = Confirmation and Secondary Assay for Modulators of Hemoglobin Beta Chain Splicing at IVS2 654 locus (AID 910); settings: HeLa EGFP-654 splicing reporter, GFP fluorescence, 48 h; series mostly up to 46.1 µM;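 also: HeLa cells stably carrying EGFP split by mutant beta-globin IVS2-654 intron; per-well total GFP intensity by laser scanning cytometry after 2-day treatment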
# How it was run: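 Readout: per-well total peak green fluorescence (488 nm ex, 500–520 nm em) from objects 5–250 µm, reflecting correct splicing of an EGFP-654 reporter. Compounds were applied for 2 days at 37 °C to overnight-plated HeLa EGFP-654 cells; controls were DMSO and 500 nM IVS2-654 PNA.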
# [17] = biological target: Cytochrome P450 3A4 (Homo sapiens) (UniProt P08684); experiment: qHTS Assay for Activators of Cytochrome P450 3A4 (AID 885); settings: recombinant CYP3A4, Luciferin-PPXE luminescence, 60 min; series mostly up to 57.1 µM; also: nearly all actives have a fitted effect of over 65% in size
# How it was run: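 Signal was normalized against complete inhibition by 57 uM ketoconazole. The reaction used 20nM CYP3A4 with 25uM Luciferin-PPXE, 10-min compound preincubation and a 60-min NADPH-supported step at RT.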
smiles,measurement,setting,value
CCN1CCC[C@H]1CNC(=O)c1c(OC)ccc(Br)c1OC,outcome,[1],inactive
same,Potency,[2],199 nM (active)
C[C@]12CC[C@@H]3c4ccc(O)cc4CC[C@H]3[C@@H]1CC[C@@H]2O,Potency,[3],inactive
same,Potency,[4],inactive
same,outcome,[5],inactive
same,Potency,[6],inactive
same,outcome,[7],inactive
same,Potency,[8],inactive
same,Potency,[9],inactive
same,outcome,[10],inactive
same,Potency,[11],inactive
same,Potency,[12],inactive
same,outcome,[13],inactive
same,outcome,[14],inactive
same,Potency,[15],inactive
Cc1c(N(C)CS(=O)(=O)O)c(=O)n(-c2ccccc2)n1C,outcome,[1],inactive
same,Potency,[15],inactive
same,outcome,[16],inactive
O=C1c2ccccc2C(=O)C1c1ccccc1,outcome,[1],inactive
same,Potency,[17],inactive
same,outcome,[16],inactive
O=C1OC(c2ccc(O)cc2)(c2ccc(O)cc2)c2ccccc21,Potency,[3],inactive
same,Potency,[4],inactive
same,outcome,[5],inactive
same,Potency,[6],inactive
same,outcome,[7],inactive
same,Potency,[8],inactive
same,Potency,[9],inactive
same,outcome,[10],inactive
same,Potency,[11],inactive
same,Potency,[12],inactive
same,outcome,[13],inactive
same,Potency,[17],inactive
same,outcome,[16],inactive
O=C(O)CCCCC(=O)O,Potency,[3],inactive
same,Potency,[4],inactive
same,outcome,[5],inactive
same,Potency,[6],inactive
same,outcome,[7],inactive
same,Potency,[8],inactive
same,Potency,[9],inactive
same,outcome,[10],inactive
same,Potency,[11],inactive
same,Potency,[12],inactive
same,outcome,[13],inactive
same,Potency,[15],inactive
CCn1cc(C(=O)O)c(=O)c2cnc(N3CCCC3)nc21,outcome,[1],inactive
same,Potency,[15],inactive
same,outcome,[16],inactive
CN1CCN(C(c2ccccc2)c2ccccc2)CC1,outcome,[1],inactive
same,Potency,[15],inactive
same,outcome,[16],inactive
CN(C)/N=N/c1nc[nH]c1C(N)=O,Potency,[3],inactive
same,Potency,[4],inactive
same,outcome,[5],inactive
same,Potency,[6],inactive
same,outcome,[7],inactive
same,Potency,[8],inactive
same,Potency,[9],inactive
same,outcome,[10],inactive
same,Potency,[11],inactive
same,Potency,[12],inactive
same,outcome,[13],inactive
same,Potency,[15],inactive
same,outcome,[16],inactive
CN1CCC[C@@H]1c1cccnc1,outcome,[14],inactive
CC(O)C(=O)O (stereo not drawn),Potency,[3],inactive
same,Potency,[4],inactive
same,outcome,[5],inactive
same,Potency,[6],inactive
same,outcome,[7],inactive
same,Potency,[8],inactive
same,Potency,[9],inactive
same,outcome,[10],inactive
same,Potency,[11],inactive
same,Potency,[12],inactive
same,outcome,[13],inactive
same,Potency,[15],inactive
